# Shown are actives, neighbours in structure and some others; about 3.5% of the full set was active somewhere.
# MITF inh = human MITF inhibition, primary screen; O75030; AlphaScreen MITF homodimerization, bead proximity signal; inhibition, % at 2.6 µM; actives 0.91% (n = 650,000); AID 1259374; in the data active = inhibition above about 50%;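 note: 0% = vehicle wells with protein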
# Target sequence (O75030 whole entry, looked up): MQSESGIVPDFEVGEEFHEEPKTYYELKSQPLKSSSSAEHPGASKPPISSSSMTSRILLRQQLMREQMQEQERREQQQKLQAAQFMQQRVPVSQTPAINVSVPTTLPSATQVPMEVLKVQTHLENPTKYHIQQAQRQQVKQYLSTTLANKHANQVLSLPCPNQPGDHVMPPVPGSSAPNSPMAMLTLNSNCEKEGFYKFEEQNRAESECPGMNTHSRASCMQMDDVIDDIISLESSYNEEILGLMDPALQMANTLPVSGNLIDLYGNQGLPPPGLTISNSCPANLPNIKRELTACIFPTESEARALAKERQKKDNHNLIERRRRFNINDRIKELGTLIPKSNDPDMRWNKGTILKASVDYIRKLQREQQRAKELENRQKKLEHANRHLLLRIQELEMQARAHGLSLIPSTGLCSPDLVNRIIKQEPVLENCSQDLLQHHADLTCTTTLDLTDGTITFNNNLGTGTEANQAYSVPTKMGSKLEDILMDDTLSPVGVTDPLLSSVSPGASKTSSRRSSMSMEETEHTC
# FBW7 activator = activators of human E3 ligase FBW7; Q969H0; AlphaScreen FBW7–phospho-cyclin E peptide binding, activator screen; normalized activity (activation), % at 26.1 µM; actives 0.13% (n = 650,000); in the data active = normalized activity above about 1.9%;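 note: purified mutant Fbw7 with reduced substrate affinity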
# GPR151 activ = activators of human GPR151; PathHunter beta-arrestin GPR151 cells, luminescence; activation, % at 11.2 µM; actives 1% (n = 650,000); in the data active = activation above about 4.9%;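 note: 0% = median of compound wells and 100% = cells with positive control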
# TEAD-YAP block = TEAD-YAP interaction inhibition | actives 1.4% (n = 640,000) | HEK-TIYL cells, TEAD-Gal4/YAP UAS-luciferase luminescence | inhibition, % at 9.12 µM | AID 1259422; in the data active = inhibition above about 32%;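 note: 0% = median of test compound wells and 100% = reference inhibitor wells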
# GPR151 confirm = confirmation of human GPR151 activators | GPR151 PathHunter beta-arrestin cells, luminescence, 90 min; % of EA-reagent control over plate median | shares compounds with GPR151 activ | activation, % at 11.2 µM | 6,700 tested, under 10 active | AID 1508609;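 active = mean percent activation across replicates above the confirmation screen cutoff of 4.91%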
# GPR119 counter = GPR119 activation, counter-screen for GPR151 activators. actives 0.3% (n = 6,700). shares compounds with GPR151 activ. activation, % at 11.2 µM. GPR119 PathHunter beta-arrestin cells, luminescence, 90 min; 0 = compound-well median, 100 = enzyme-acceptor control;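 active = mean percent activation in the counterscreen above 29.09%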;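 note: counterscreen on off-target GPR119 to flag nonselective hits from the GPR151 activator screen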
# Numbers without * were called inactive; / = no result shown.
SMILES,MITF inh,FBW7 activator,GPR151 activ,TEAD-YAP block,GPR151 confirm,GPR119 counter
CCOC(=O)c1sc(N2N=C(C)C(N=Nc3ccccc3C(=O)O)C2=O)nc1C (stereo not drawn),2,0,0,6,/,/
CCOC(=O)N1CCN(C(=O)Cn2cnc3ccccc32)CC1,0,0,1,7,/,/
CSc1ccc(CNC(C)(C)CO)cc1,12,0,0,7,/,/
Cc1nn(C)c(C)c1-c1nc(Nc2ccc(N3CCOCC3)cc2)c2ncn(C3CCCCC3)c2n1,8,0,0,-41,/,/
Cc1ccc(C(=O)Nc2nc3ccc4sc(C)nc4c3s2)cc1,10,0,-2,-19,/,/
COc1ccc(N=C2NC(=O)/C(=C\c3cc(OC)ccc3OC)S2)cc1,-17,0,3,19,/,/
Nc1ncnc2nc(SCCO)[nH]c12,-9,0,7.0*,-7,-1,-5
O=C(Nc1ccccc1)c1ccccc1OCC(O)Cn1c2ccccc2c2ccccc21 (stereo not drawn),-12,0,13*,10,0,5
O=C(CCl)Nc1c(C(O)(C(F)(F)F)C(F)(F)F)ccc2ccccc12,0,0,2,12,/,/
C=CCc1ccccc1OCCOCCNCCOC,10,0,-1,12,/,/
CCN(CC)c1nc(NCCCN2CCCC2=O)nc(NC2CC2)n1,-1,0,5.1*,-7,0,-4
COC(=O)C1=C(C(=O)c2ccccc2)C(=O)C(=O)N1c1ccc(C)cc1,23,0,1,-8,/,/
COc1ccc(OC)c(-n2c(CN3CCC(C(N)=O)CC3)nc3ccccc3c2=O)c1,5,0,5.6*,15,0,-11
CCCCOC(=O)Nc1ccc(C(=O)OCCC(C)C)cc1,-18,0,-1,-5,/,/
CC(Oc1ccc(Br)cc1Cl)C(=O)NCCCN1CCCC1=O (stereo not drawn),-8,0,-1,-4,/,/
O=C(Oc1ccc([N+](=O)[O-])cc1)c1ccc(N2C(=O)C3C4CCC(C4)C3C2=O)cc1 (stereo not drawn),-5,0,7.5*,1,0,0
Fc1ccccc1/C=N\Nc1nc2ccccc2o1,21,1,11*,-48,-1,-12
Cc1cnc(Nc2ccc(-n3ccnc3)cc2)nc1NCCN(C(C)C)C(C)C,-3,0,7.0*,-1,0,-1
CC(=O)Nc1c2c(nn1-c1ccc(Cl)cc1)CS(=O)(=O)C2,14,1,7.8*,-3,0,-1
CCCCCC(=O)/C=C/[C@@H]1[C@@H](C/C=C\CCCC(=O)O)[C@@H](O)C[C@H]1O,-2,/,5.5*,/,1,7
Cc1ccc(-c2nc(CS(=O)(=O)CC(=O)NC(C)c3ccccc3)c(C)o2)cc1 (stereo not drawn),15,0,0,4,/,/
Nc1nc(N2CCC(N3CCOCC3)CC2)nc2c1ncn2Cc1ccc(C(F)(F)F)cc1,-8,0,6.4*,-11,-1,-1
CCOc1ccc(/C=C2\C(=O)ON=C2c2ccccc2)cc1,6,0,0,-5,/,/
CC(=O)c1ccc(OCc2cc(C(=O)NC(C)CCn3cccn3)no2)cc1 (stereo not drawn),9,0,6.3*,-49,1,-3
CCOc1ccccc1CNc1sc2c(c1C(=O)Nc1ccc(OC)cc1OC)CCC2,15,0,11*,1,2,11
SMILES,MITF inh,FBW7 activator,GPR151 activ,TEAD-YAP block,GPR151 confirm,GPR119 counter
C=C(C)C(=O)OC[C@@H]1CN2[C@@H](CC[C@@H](C)[C@@H]2c2ccc(Br)cc2)C(=O)O1,23,0,-1,/,/,/
CCOC(=O)N1CCN(C(=O)CN(c2ccccc2Br)S(C)(=O)=O)CC1,14,0,7.6*,2,1,-5
O=C(c1ccc2c(=O)n(CCc3ccccc3)c(=S)[nH]c2c1)N1CCN(c2ccccc2)CC1,-4,0,6.3*,-2,0,13
COc1cc(/C=c2\sc3nc(-c4ccncc4)nn3c2=O)ccc1OC(C)=O,7,0,4.9*,-3,2,-1
CC(NC(=O)c1ccc2c(c1)OCO2)C1CCCO1 (stereo not drawn),4,0,5.5*,-14,1,13
Cc1sc2nc(CSCC(=O)NC3CC3)[nH]c(=O)c2c1C,-10,0,6.1*,-3,0,2
O=C(CNC(=O)c1ccco1)OCC(=O)c1ccc(C2CCCCC2)cc1,13,0,0,-6,/,/
COc1ccc(CCN(C)CCCC(C#N)(c2cc(OC)c(OC)c(OC)c2)C(C)C)cc1OC (stereo not drawn),-5,0,5.6*,-4,-1,-14
COc1ccc(NC(=O)CN(c2ccc(F)cc2)S(C)(=O)=O)cc1Cl,4,0,2,0,/,/
